Experiment [1] is described as follows: stimulators of insulin release from INS-1E, primary screen, cell-based, 5 mM glucose, NPC library (AID 1117329). To be noted: rat INS-1E insulin secretion, at 10 µM, hits give high values.
The nature of experiment [2]: growth inhibition of GSK3B-pretreated HCT116 cells – cell-based, CellTiter-Glo, 0.2 to 20 µM (AID 1117336;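 active = compounds lowering colon cancer cell viability after pretreatment blocking the GSK3B kinase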). Conditions: HCT116 viability after GSK3B inhibitor, at 20 µM, hits give high values. For orientation: In ATP-based viability assays light output follows the ATP content of the culture.
A short description of experiment [3]: inhibition of endothelial tube formation, primary screen, imaging, VEGF stimulated, CD31 staining, tube area, NPC library (AID 1117340;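 active = compound that reduces growth-factor-driven endothelial tube area in a mixed cell culture, no cutoff stated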). To be noted: VEGF-stimulated ADSC/ECFC co-culture, at 10 µM, hits give high values.
A short description of experiment [4]: GLP1 release stimulators, primary, NCI-H716, NPC library (AID 1117341;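 active = compound raises GLP1 secretion from the human gut endocrine cells, with no numeric limit stated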). To be noted: NCI-H716 cells, at 10 µM, hits give high values.
Experiment [5] is described as follows: HCT116 colon cancer cell growth inhibition, primary screen, CellTiter-Glo luminescence, NPC library (AID 1117342;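 active = compounds that lower survival of HCT116 colon cancer cells in the luminescence readout, no numeric limit stated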). Conditions: at 20 µM (top of the series).
Experiment [6] can be described thus: reduced SW480 viability measured with CellTiter-Glo, NPC library, primary (AID 1117343;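 active = compounds that lower viability of the colon cancer cells in the luminescence readout, with no numeric limit stated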). Conditions: CellTiter-Glo luminescence; at 20 µM (top of the series).
Experiment [7] in a line: NPC library primary testing for decreased DLD-1 cell viability via CellTiter-Glo (AID 1117346;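 active = compounds that lower survival of DLD-1 colon cancer cells in the luminescence readout, no cutoff given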). To be noted: DLD-1 viability, CellTiter-Glo luminescence; at 20 µM (top of the series).
Experiment [8] addresses 6-phosphogluconate dehydrogenase, decarboxylating (Homo sapiens) (UniProt P52209). In words: inhibition of human phosphogluconate dehydrogenase – biochemical, recombinant enzyme, NADPH absorbance, primary screen (AID 1159550;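 active = at least 20% inhibition of 6-phosphogluconate dehydrogenase activity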). Conditions: recombinant 6PGD, NADPH absorbance 341 nm; at 10 µM; hits give high values.

Unmarked numbers belong to inactive results. Calls of active or inactive are those of the source.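 The calls were made as follows, unless noted: active = compound raises insulin release from rat beta cells at 5 mM glucose, no numeric limit stated; inactive = the rest.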

For orientation: inhibition means the change of the read-out against control, counted positive when it falls.

Chain of 6-phosphogluconate dehydrogenase, decarboxylating (Homo sapiens) (P52209 whole entry, looked up): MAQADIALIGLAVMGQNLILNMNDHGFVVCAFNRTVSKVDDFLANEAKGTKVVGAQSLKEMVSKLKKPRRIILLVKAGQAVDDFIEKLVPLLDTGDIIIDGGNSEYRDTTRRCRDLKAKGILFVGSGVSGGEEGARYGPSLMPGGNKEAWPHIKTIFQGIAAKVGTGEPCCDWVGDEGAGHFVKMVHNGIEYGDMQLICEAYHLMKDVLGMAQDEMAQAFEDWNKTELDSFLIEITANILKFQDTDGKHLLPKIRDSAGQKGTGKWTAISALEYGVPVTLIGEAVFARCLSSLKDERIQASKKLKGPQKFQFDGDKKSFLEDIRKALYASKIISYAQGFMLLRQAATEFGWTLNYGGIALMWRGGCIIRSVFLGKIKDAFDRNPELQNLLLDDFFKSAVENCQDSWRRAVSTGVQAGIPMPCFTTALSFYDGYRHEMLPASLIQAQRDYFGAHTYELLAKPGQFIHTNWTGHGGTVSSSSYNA

As for `C[N+](C)(C)CCOC(N)=O`, the insulin secretion stimulation in experiment [1] was -0.5%. In addition, the viability decrease in experiment [2] was 1.3%. Further, the tube area decrease in experiment [3] is -7.7%. In experiment [4], the GLP1 secretion stimulation is 2.2%. Moreover, in experiment [5], the inhibition of viability is -2.4%. Also, the viability decrease (inhibition) in experiment [6] is -4.8%; in experiment [7], -12.5%. Moreover, the inhibition in experiment [8] was -13.5%.

For the compound `O=c1[nH]cnc2nc[nH]c12`, the insulin secretion stimulation in experiment [1] was 0.7%. In addition, the viability decrease in experiment [2] is -11%. Further, the tube area decrease in experiment [3] was -3.2%. For the same compound, the GLP1 secretion stimulation in experiment [4] was 0.7%. In experiment [5], the inhibition of viability is -26.8%. Moreover, the viability decrease (inhibition) in experiment [6] was -73%; in experiment [7], -26.4%. The inhibition in experiment [8] was 4.21%.

Take `Cc1c(C(N)=O)cc([N+](=O)[O-])cc1[N+](=O)[O-]`: the insulin secretion stimulation in experiment [1] was -3.2%. Besides, the viability decrease in experiment [2] was 13.7%. Also, the tube area decrease in experiment [3] is -5.4%. Further, the GLP1 secretion stimulation in experiment [4] is 2.8%. In experiment [5], the inhibition of viability is -20%. Further, the viability decrease (inhibition) in experiment [6] is 34%; in experiment [7], 19.3%. The inhibition in experiment [8] is -17.5%.

As to `CCCCC(CC)CN=C(N)NC(N)=NCCCCCCN=C(N)NC(N)=NCC(CC)CCCC` (stereo unspecified), in experiment [1], the insulin secretion stimulation was 22.3% (active). In experiment [2], the viability decrease was 99.1% (active). For the same compound, the tube area decrease in experiment [3] is 108% (active). The GLP1 secretion stimulation in experiment [4] was 0%. For the same compound, the inhibition of viability in experiment [5] is 99.6% (active). Besides, the figures for the viability decrease (inhibition) in experiment [6] and in experiment [7] were 97% (active) and 102% (active), respectively. Besides, in experiment [8], the inhibition is -3.86%.

With `CCN(CC)CCOC(=O)C(c1ccccc1)C1CCCCC1` (stereo unspecified), in experiment [1], the insulin secretion stimulation was 18.2%. For the same compound, the viability decrease in experiment [2] was -99.4%. Further, the tube area decrease in experiment [3] is 14.5%. The GLP1 secretion stimulation in experiment [4] is 2.9%. In experiment [5], the inhibition of viability was 25%. Moreover, the viability decrease (inhibition) was 36.2% in experiment [6] and 48.4% in experiment [7]. In addition, the inhibition in experiment [8] was 9.92%.

`COC(=O)Nc1nc2ccc(S(=O)c3ccccc3)cc2[nH]1` (stereo unspecified): the insulin secretion stimulation in experiment [1] was -2.4%. For the same compound, the viability decrease in experiment [2] was 93.5% (active). The tube area decrease in experiment [3] was 110% (active). Further, the GLP1 secretion stimulation in experiment [4] is 8%. For the same compound, the inhibition of viability in experiment [5] was 92.2% (active). The viability decrease (inhibition) in experiment [6] was 96% (active); in experiment [7] it was 88% (active). The inhibition in experiment [8] was 17.4%.

Regarding `CC[C@]12CCCN3CCc4c(n(c5ccccc45)C(=O)C1)[C@@H]32`, the insulin secretion stimulation in experiment [1] was 0.1%. In addition, the viability decrease in experiment [2] is -29%. Moreover, the tube area decrease in experiment [3] was 100% (active). Further, the GLP1 secretion stimulation in experiment [4] was 7.7%. In experiment [5], the inhibition of viability is 35.7%. The figures for the viability decrease (inhibition) in experiment [6] and in experiment [7] were 60% (active) and 66.2% (active), respectively. Besides, in experiment [8], the inhibition is -5.24%.

`O=C1CCc2cc(OCCCCc3nnnn3C3CCCCC3)ccc2N1`: the insulin secretion stimulation in experiment [1] was -1.5%. Also, in experiment [2], the viability decrease was -19.3%. The tube area decrease in experiment [3] is 0.2%. Besides, the GLP1 secretion stimulation in experiment [4] is -1.1%. For the same compound, the inhibition of viability in experiment [5] was -0.27%. Also, the viability decrease (inhibition) in experiment [6] is 36.4%; in experiment [7], -12.1%. Further, the inhibition in experiment [8] is 1.01%.

In the case of `N[C@@H](Cc1ccc(O)c(O)c1)C(=O)O`, the insulin secretion stimulation in experiment [1] is 2.9%. Moreover, in experiment [2], the viability decrease is 68.9% (active). Also, in experiment [3], the tube area decrease is -13.9%. In addition, the GLP1 secretion stimulation in experiment [4] is 1.9%. Besides, in experiment [5], the inhibition of viability was 49.9%. Also, the viability decrease (inhibition) in experiment [6] is 66.7% (active); in experiment [7] it was 47.5%. For the same compound, the inhibition in experiment [8] is 2.07%.

In the case of `Nc1nc2c(c(=O)[nH]1)N(C=O)C(CNc1ccc(C(=O)N[C@@H](CCC(=O)O)C(=O)O)cc1)CN2` (stereo partly specified), the insulin secretion stimulation in experiment [1] was 3.9%. In experiment [2], the viability decrease was 19.3%. In addition, the tube area decrease in experiment [3] was 1.3%. Moreover, the GLP1 secretion stimulation in experiment [4] is 0.8%. Moreover, in experiment [5], the inhibition of viability is -11.6%. In addition, the results for the viability decrease (inhibition) in experiment [6] and in experiment [7] were 24.4% and -9.9%, respectively. For the same compound, the inhibition in experiment [8] is -1.29%.

As to `CCCCOc1ccc(C(=O)CCN2CCCCC2)cc1`, the insulin secretion stimulation in experiment [1] is 2.3%. In addition, the viability decrease in experiment [2] was 55.8% (active). Besides, the tube area decrease in experiment [3] is 12.5%. For the same compound, in experiment [4], the GLP1 secretion stimulation was -0.1%. The inhibition of viability in experiment [5] is 59.9% (active). In addition, the viability decrease (inhibition) in experiment [6] is 59.5% (active); in experiment [7], 31.3%. Besides, the inhibition in experiment [8] was 9.17%.

For `CCCCc1nc(Cl)c(CO)n1Cc1ccc(-c2ccccc2-c2nn[nH]n2)cc1`, in experiment [1], the insulin secretion stimulation is 0.1%. The viability decrease in experiment [2] was -41.3%. Further, the tube area decrease in experiment [3] is 11.8%. Further, in experiment [4], the GLP1 secretion stimulation is 1.1%. Also, the inhibition of viability in experiment [5] is -10.5%. Moreover, the viability decrease (inhibition) in experiment [6] was 28.5%; in experiment [7], -22.4%. The inhibition in experiment [8] was -22.5%.

Regarding `C=CCSCC1Nc2cc(Cl)c(S(N)(=O)=O)cc2S(=O)(=O)N1` (stereo unspecified), in experiment [1], the insulin secretion stimulation is -0.2%. The viability decrease in experiment [2] was -11%. The tube area decrease in experiment [3] was -0.7%. The GLP1 secretion stimulation in experiment [4] was 0.1%. Also, in experiment [5], the inhibition of viability is 3.27%. Also, the viability decrease (inhibition) in experiment [6] was -6.2%; in experiment [7], 1.8%. Further, the inhibition in experiment [8] was 5.8%.

As to `CCn1cc(C(=O)O)c(=O)c2cc3c(cc21)OCO3`, the insulin secretion stimulation in experiment [1] was -1.3%. In addition, the viability decrease in experiment [2] was -16%. Besides, the tube area decrease in experiment [3] was 12.1%. Further, the GLP1 secretion stimulation in experiment [4] is -1.5%. In addition, the inhibition of viability in experiment [5] was -19.5%. Moreover, the viability decrease (inhibition) in experiment [6] is 8.3%; in experiment [7] it was 7.15%. Besides, the inhibition in experiment [8] was 15.6%.

For the compound `Nc1nccs1`, the insulin secretion stimulation in experiment [1] was -0.1%. Further, in experiment [2], the viability decrease was 12.4%. Besides, the tube area decrease in experiment [3] is 5.4%. The GLP1 secretion stimulation in experiment [4] was -1%. Moreover, the inhibition of viability in experiment [5] was 25.5%. Moreover, the viability decrease (inhibition) in experiment [6] is 66.3% (active); in experiment [7], 10% (active). Besides, the inhibition in experiment [8] is 5.79%.

With `CCN1CCN(C(=O)N[C@@H](C(=O)N[C@@H]2C(=O)N3C(C(=O)O)=C(CSc4nnnn4C)CS[C@H]23)c2ccc(O)cc2)C(=O)C1=O`, the insulin secretion stimulation in experiment [1] is 1.3%. In experiment [2], the viability decrease was 6.1%. For the same compound, the tube area decrease in experiment [3] is -32.8%. Also, in experiment [4], the GLP1 secretion stimulation was 5.2%. In addition, the inhibition of viability in experiment [5] is -2.2%. Besides, the results for the viability decrease (inhibition) in experiment [6] and in experiment [7] were 8.6% and 3.3%, respectively. For the same compound, the inhibition in experiment [8] was 16.7%.

In the case of `CC(C)(Oc1ccc(CCNC(=O)c2ccc(Cl)cc2)cc1)C(=O)O`, the insulin secretion stimulation in experiment [1] was 0.4%. In addition, in experiment [2], the viability decrease is -10.3%. The tube area decrease in experiment [3] is -25.4%. The GLP1 secretion stimulation in experiment [4] was -1.3%. Moreover, the inhibition of viability in experiment [5] is 4.05%. Moreover, the viability decrease (inhibition) in experiment [6] is -13.9%; in experiment [7] it was -20.8%. Further, the inhibition in experiment [8] is 4.98%.

The record behind these values is PubChem BioAssay.
